Among the data in PubChem BioAssay (NCI) are growth values, retold here.

Each structure is given as a SMILES string. The panel holds about 83,000 compounds, 20% with a hit somewhere; the sample as a whole holds those more often.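 48-hour exposure, single concentration, 96-well plates; percent growth endpoint where 0 means no net growth. Active: below 10.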 Unmarked numbers belong to inactive results. Active and inactive are the calls of the source.

The assay concerns HL-60(TB) leukemia. Description: NCI-60 one-dose screen, 48 h (100 = growth as untreated, 0 = no growth, -100 = all killed). Particulars: 10 µM unless noted.

For `O=C1OC(/C=C/c2ccccc2)=NC/1=C/c1ccccc1[N+](=O)[O-]`, the growth is 96.2%.

In the case of `C#CC[C@@H]1C[C@]2(C)[C@H]3CC[C@@H]4[C@H]5C(C(=C)C)CC[C@]5(C(=O)NCCCCCCCCN)CC[C@@]4(C)[C@]3(C)CC[C@H]2C(C)(C)[C@H]1OC(C)=O` (stereo not given in full), the growth was 22%.

On to `N#Cc1c(-c2ccccc2)nc(SCC(=O)N2CCOCC2)[nH]c1=O`, for which the growth is 55.9%.

Regarding `Cc1ccc(-c2csc(/N=C3\C(=O)Nc4ccccc43)n2)cc1`, the growth is -48% (active).

As for `Cc1nc2c(c(=O)[nH]1)C(c1ccccc1)c1ccc3ccccc3c1O2` (stereo not given), the growth is -2.8% (active).

Take `COc1ccc(C2=C/C(=C\c3ccc(Cl)cc3)C(=O)NN2C(=S)NN)cc1`: the growth was 93.3%.

With `Cc1c(Cl)cccc1NC(=O)CCCl`, the growth is 73.6%.

Consider `O=C(N/N=C/c1ccc(Cl)cc1Cl)c1ccc2nc(-c3ccc(Cl)cc3)[nH]c2c1`, for which the growth is 5.77% (active).

On to `NC(N)=N/N=C\c1ccc(OCc2ccccc2)cc1`, for which the growth was 43.1%.

Turning to `CCOc1ccccc1C(=O)/C=C/c1cc2ccccc2[nH]c1=O`, the growth is -7.94% (active).

For the compound `N#Cc1c(N)nc(-c2cc(F)cc(C(F)(F)F)c2)nc1-c1ccccc1F`, the growth is 92.8%.

For `Cc1ccc(-c2nc([P+](c3ccccc3)(c3ccccc3)c3ccccc3)c(N3C[C@H]4C[C@H](C3)c3cccc(=O)n3C4)o2)cc1`, the growth was 36.7%.

With `Cc1ccc(-c2nc(C#N)c(S(=O)(=O)N(C)CCO)o2)cc1`, the growth is -18.1% (active).

Regarding `O=C(CI)NC(=O)NC(=O)NCc1ccccc1`, the growth is -10.5% (active).

As to `C=CCNC(=O)c1ccc(OC)cc1`, the growth was 87.7%.

On to `O=C(Oc1ccccc1Cl)c1ccc(Cl)cc1Cl`, for which the growth is 106%.

On to `O=S(=O)(NCCCNc1nccc(-c2cn(-c3ccccc3)nc2-c2ccc(Cl)c(O)c2)n1)c1ccccc1`, for which the growth was 83.4%.

For the compound `CCn1cc(C(=O)O)c(=O)c2cc(F)c(N3CCN(S(=O)(=O)c4cccc5ccccc45)CC3)cc21`, the growth was -46.2% (active).

In the case of `O=C(Nc1cnn2ccc(N3CCC[C@@H]3c3cc(F)ccc3F)nc12)N1CC[C@H](O)C1`, the growth is 126%.

For the compound `C=CCOc1ccc(N=NC(C#N)C#N)cc1`, the growth is 0.44% (active).

Take `C=CC(=O)Nc1cccc(-c2nc(SC)nc(NCc3ccccc3)c2C#N)c1`: the growth was 50%.

For the compound `Cc1c([C@H](C(Cl)Cl)[C@H](O)[C@H]2C[C@H](C)C(=O)O2)ccc2c1C(=O)[C@H]1[C@H]2C[C@@H](Br)[C@@]23O[C@@H](CO[C@H]2O)CC13C` (stereo not given in full), the growth is -16.4% (active).

For the compound `CC/C=C\C[C@H](O)C/C=C1/C(=O)C=C[C@@H]1C/C=C\CCCC(=O)NC`, the growth was -27.2% (active).

Turning to `O=[N+]([O-])c1ccc(NCSc2ccc(Cl)cc2)cc1`, the growth was 83.2%.

`ClC(Cl)c1nc(-c2ccccc2)n2nc(-c3ccccc3)cc2n1`: the growth is -7.03% (active).

Consider `C/C(=C\c1ccc2ccccc2c1)[N+](=O)[O-]`, for which the growth is -25.7% (active).

Turning to `NC1CCN(c2nc(Nc3cccc(C(F)(F)F)c3)c3c(=O)[nH]ccc3n2)CC1`, the growth was -61.2% (active).

With `O=C(Nc1ccccc1)C(CCCCN1C(=O)c2ccccc2C1=O)N1C(=O)c2ccccc2C1=O` (stereo not given), the growth was 104%.

For the compound `Cc1ccc(-c2ccc(Nc3ccccc3)nn2)cc1S(N)(=O)=O`, the growth was 86.7%.

As for `CN(C)CCN1C(=O)c2cccc3cc(N)cc(c23)C1=O`, the growth was 1.68% (active).

`O=C1OCC2=C1C(c1cccc(F)c1)c1cc3c(cc1N2CCO)OCCO3` (stereo not given): the growth was -34.5% (active).

For `COc1cc(NC(=O)c2cc3ccccc3nc2Nc2ccc(F)cc2)cc(OC)c1OC`, the growth is 47.2%.

As for `CN1CCN(c2ccc3nc(-c4cc(C(C)(C)C)c(O)c(C(C)(C)C)c4)[nH]c3c2)CC1`, the growth was 68.6%.

As to `CNCCCn1c2c(c3ccc(F)cc3c1=O)C(=O)c1cc(OC)cnc1-2`, the growth was -16.7% (active).

With `N#CC1C(c2ccc(Cl)cc2)=Nc2c(c(-c3ccccc3)nn2-c2ccccc2)C12C(=O)Nc1ccc(Cl)cc12` (stereo not given), the growth is -1.59% (active).

Turning to `CC1(C)C(N)=Nc2cc(OCCCN3Cc4ccc(OCCc5cn(CC(=O)N6CCC(CCN7CCCC7)CC6)nn5)cc4C3)c(OCC3CC3)cc21`, the growth was 97.3%.

As for `C1CNC(C2=NCCN2)=N1`, the growth is 109%.

Turning to `c1ccc(Cn2cc3c(c2-c2ccccc2)CCc2cnoc2-3)cc1`, the growth is 35.6%.

As to `COc1cc(OC)c(NC(=O)C(Sc2nc(C)cc(C)c2C#N)c2ccccc2)cc1Cl` (stereo not given), the growth is 94.1%.

For the compound `Cc1cccc(N=Nc2cccc(C)c2)c1`, the growth was 125%.
